This is a sample that favours compounds with a hit; in the whole collection about 0.86% have one here.
APEX1 inh = inhibitors of human APE1 endonuclease; P27695; recombinant APE1, TAMRA/BHQ-2 abasic DNA cleavage fluorescence; Potency, µM (titrated, usually from 65.8 µM), most hits filed as inhibitors; 350,000 compounds, 0.35% hits; AID 2517; note: nearly all actives have a fitted effect of over 55% in size
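Enzyme (0.75 nM final) and test compound are incubated 15 min at room temperature before adding 50 nM quenched THF abasic-site duplex. Cleavage dequenches TAMRA, followed at 525/598 nm over three reads one minute apart.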
BLM inh = blocks DNA unwinding by human BLM helicase. recombinant BLM DNA unwinding, fluorescence dequenching. Potency, µM (highest dose often 56.1 µM), hits mostly inhibitors. 350,000 compounds, 0.2% hits. AID 2528; note: nearly all actives have a fitted effect of over 35% in size
FEN1 inhibitor = inhibitors of human flap endonuclease 1; Potency, µM (highest dose often 114 µM), hits mostly inhibitors; Recombinant FEN1 flap cleavage, fluorescence, 15 min; AID 588795; P39748; 390,000 compounds, 0.35% hits; note: nearly all actives have a fitted effect of over 65% in size
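Compounds are tested as a concentration series against 10 nM FEN1; after a 15 min room-temperature preincubation, 50 nM substrate starts cleavage, with plate reads at 0 and 15 min. Normalized responses are fitted by a Hill equation.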
GLS inhibitor = glutaminase GLS (human) inhibition; O94925; GLS enzymatic activity, qHTS titration; Potency, µM (series often up to 45.5 µM), actives largely listed as inhibitors; 410,000 compounds, 0.21% hits
Target sequence (O94925 whole entry, looked up): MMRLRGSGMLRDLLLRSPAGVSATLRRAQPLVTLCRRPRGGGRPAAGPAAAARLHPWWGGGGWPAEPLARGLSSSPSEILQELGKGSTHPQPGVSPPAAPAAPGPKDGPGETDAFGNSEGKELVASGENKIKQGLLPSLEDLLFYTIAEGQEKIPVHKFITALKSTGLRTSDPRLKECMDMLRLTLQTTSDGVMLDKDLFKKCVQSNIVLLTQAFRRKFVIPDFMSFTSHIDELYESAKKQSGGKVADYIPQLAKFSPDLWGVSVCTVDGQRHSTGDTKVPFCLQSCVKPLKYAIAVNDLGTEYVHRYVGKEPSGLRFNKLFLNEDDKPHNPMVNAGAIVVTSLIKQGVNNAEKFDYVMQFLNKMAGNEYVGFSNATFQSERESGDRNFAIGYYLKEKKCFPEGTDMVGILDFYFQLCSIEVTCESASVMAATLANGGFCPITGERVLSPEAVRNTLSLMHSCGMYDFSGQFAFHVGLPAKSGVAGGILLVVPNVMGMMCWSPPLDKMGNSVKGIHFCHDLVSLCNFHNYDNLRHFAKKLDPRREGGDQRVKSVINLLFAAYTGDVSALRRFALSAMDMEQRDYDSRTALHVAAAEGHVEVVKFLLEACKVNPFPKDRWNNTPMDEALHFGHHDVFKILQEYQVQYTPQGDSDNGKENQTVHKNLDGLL
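Read-out is an Amplex red fluorescence increase coupled through glutamate oxidase and HRP, measured before and after 30 min room-temperature incubation. hKGA is in 45 mM KH2PO4 (pH 8.2) with 0.02% Tween-20; glutamine added as 1mM solution.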
PGK inhibitor = T. brucei PGK inhibition; Potency, µM (titrated, usually from 57.5 µM), hits mostly inhibitors; PGK/GAPDH coupled, Kinase-Glo luminescence, 60 min; 380,000 compounds, 0.043% hits; note: nearly all actives have a fitted effect of over 60% in size
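Recombinant glycosomal PGK reaction used 1,3-bisphosphoglycerate generated in-well by GAPDH (100nM final) in 100mM TEA pH 7.6, 5mM MgCl2, 0.01% Tween-20. After 60 minutes at room temperature, ATP was read by Kinase-Glo Plus luminescence end-point.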
RECQ1 helicase = inhibitors of human RECQ1 DNA helicase; RECQ1 DNA unwinding, red fluorescence kinetic read; Potency, µM (doses to about 57.3 µM), actives largely listed as inhibitors; 240,000 compounds, 0.54% hits; AID 2549; note: nearly all actives have a fitted effect of over 30% in size
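RECQ1T1 50 nM; forked duplex (20 bp + 30-nt ss tails) 200 nM, ATP 2 mM final; pH 8.0, 2 mM MgCl2, 2.5 ug/ml poly(dI-dC); 15 min compound preincubation; discontinuous kinetic read over 2 h at RT.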
Large screens that a line does not name were inactive; ! = a repeat was not active. Calls come from the whole dose curve; as a rule, active = well fitted curve in the direction sought with a large enough effect; inconclusive = small, poorly fitted or top-dose-only effect, or another doubt; inactive = no such curve, though single readings can be large; an effect the other way counts as inactive or inconclusive.

Cc1ccc(C(=O)/C=C/C(=O)c2ccc(C)cc2)cc1	GLS inhibitor 2.82µM
Cc1nc2ccc(-c3nc4ccc(N)cc4[nH]3)cc2[nH]1	APEX1 inh inconclusive, FEN1 inhibitor 35.5µM, GLS inhibitor 8.91µM
Nc1ccc2nc(-c3ccc(Cl)cc3)[nH]c2c1	FEN1 inhibitor inconclusive
CS(=O)(=O)c1ccc(N)c(SSc2cc(S(C)(=O)=O)ccc2N)c1	FEN1 inhibitor inconclusive, GLS inhibitor 10µM (no result: BLM inh, RECQ1 helicase)
CCCCNC(=O)c1ccc2nc(-c3ccco3)c(-c3ccco3)nc2c1	BLM inh 16µM, FEN1 inhibitor 40µM
CC1=C(C#N)C(=O)N(C2CCS(=O)(=O)C2)C(=O)/C1=C\c1ccco1 (stereo unspecified)	APEX1 inh 1.6µM, BLM inh 7.1µM, RECQ1 helicase 3.2µM (no result: FEN1 inhibitor, GLS inhibitor, PGK inhibitor)
CNc1ccc(/C=C2\C=Cc3ccccc32)cc1Cl	none (no result: APEX1 inh, BLM inh, GLS inhibitor, PGK inhibitor, RECQ1 helicase)
COc1cc(C2/C(=C(/O)c3ccccc3)C(=O)C(=O)N2c2ccccn2)ccc1O (stereo unspecified)	GLS inhibitor 8.9µM
CC[n+]1c(/C=C/N(C)c2ccccc2)n(-c2ccccc2)c2ccc(-c3nc4ccccc4s3)cc21	APEX1 inh inconclusive, FEN1 inhibitor 40µM
CC[C@@H](C)CCCCC(=O)N[C@H](CCN)C(=O)N[C@@H](C(=O)N[C@H](CCN)C(=O)N[C@@H]1CCNC(=O)C([C@@H](C)O)NC(=O)[C@@H](CCN)NC(=O)[C@@H](CCN)NC(=O)[C@@H](CC(C)C)NC(=O)[C@@H](Cc2ccccc2)NC(=O)[C@@H](CCN)NC1=O)[C@@H](C)O (stereo partly specified)	none (no result: BLM inh, FEN1 inhibitor, GLS inhibitor, PGK inhibitor, RECQ1 helicase)
Cc1cc(C)n(Cc2ccc(C(=O)O)cc2)n1	none
Nc1c(Br)cc(/C=C2\C=Cc3ccccc32)cc1Br	none (no result: APEX1 inh, BLM inh, GLS inhibitor, PGK inhibitor, RECQ1 helicase)
COc1cc(C2Nc3cccc4cccc(c34)N2)ccc1O	GLS inhibitor 11µM (no result: RECQ1 helicase)
Cc1nc(Nc2cnc(/C=C/c3cc(C(=O)Nc4cccc(C(F)(F)F)c4)ccc3C)cn2)cc(N2CCNCC2)n1	APEX1 inh inconclusive, FEN1 inhibitor 79.4µM (no result: RECQ1 helicase)
Cc1ccc(CNC(=O)C2CC3Cn4c(nc5cc6ccccc6cc54)C3N2C)o1 (stereo unspecified)	none
CN(C)c1ccc(Cc2cc3c(O)ccc(O)c3cc(Cc3ccc(N(C)C)cc3)c2=O)cc1	FEN1 inhibitor 40µM (no result: APEX1 inh, BLM inh, RECQ1 helicase)
CCC(=O)OC1(C)C(=O)C=C2C=C(c3ccsc3)OC=C2C1=O (stereo unspecified)	APEX1 inh inconclusive, FEN1 inhibitor 40µM
Cc1ccc(CC(=O)NO)cc1	none (no result: APEX1 inh, BLM inh, GLS inhibitor, PGK inhibitor, RECQ1 helicase)
CN1C(=O)C(=C2CCCCCC2)SC1=S	none
CN1C(C(=O)NCC2CC2)CC2Cn3c(nc4cc5ccccc5cc43)C21 (stereo unspecified)	APEX1 inh 3.98µM
O=C(N/N=C/c1cc2ccccc2nc1Cl)/C(=C/c1cccs1)NC(=O)c1ccccc1	BLM inh inconclusive, RECQ1 helicase 25µM
CNC(=O)c1ccc2nc(-c3ccco3)c(-c3ccco3)nc2c1	FEN1 inhibitor 6.3µM (no result: APEX1 inh, BLM inh, GLS inhibitor, PGK inhibitor, RECQ1 helicase)
CC(C)(C)n1ncc2c(=O)n(Cc3c(Cl)ccc(Cl)c3Cl)cnc21	none (no result: BLM inh, GLS inhibitor, PGK inhibitor, RECQ1 helicase)
CC(C)(c1cc(Br)c(O)c(Br)c1)c1cc(Br)c(O)c(Br)c1	FEN1 inhibitor inconclusive, RECQ1 helicase 22µM! (no result: BLM inh)
Clc1ccccc1N/N=C/c1ccc2c(c1)OCO2	APEX1 inh inconclusive, GLS inhibitor 25µM
O=C(Nc1ccccc1)c1ccc2nc(-c3ccco3)c(-c3ccco3)nc2c1	BLM inh 32µM, FEN1 inhibitor inconclusive
CC[n+]1c(/C=C2\Sc3ccccc3N2C)ccc2cccc(C)c21	FEN1 inhibitor 12.6µM, RECQ1 helicase inconclusive
CN(C)c1ccc(C(=O)c2ccc(O)cc2O)cc1	none
Cc1ccc2nc(/C(C#N)=C/c3ccc(O)c(O)c3)[nH]c2c1	BLM inh 20µM, FEN1 inhibitor inconclusive, GLS inhibitor inconclusive (no result: RECQ1 helicase)
CCC(C)[C@H](NC(=O)C1CCC(CNC(=O)[C@@H]2CCCN2C(=O)OC(C)(C)C)CC1)C(=O)O (stereo partly specified)	APEX1 inh 150µM (no result: RECQ1 helicase)
Cc1c(N)nc([C@H](CC(N)=O)NC[C@H](N)C(N)=O)nc1C(=O)N[C@H](C(=O)N[C@H](C)[C@@H](O)[C@H](C)C(=O)N[C@H](C(=O)NCCc1nc(-c2nc(C(=O)NCCCCN=C(N)N)cs2)cs1)[C@@H](C)O)[C@@H](O[C@@H]1O[C@@H](CO)[C@@H](O)[C@H](O)[C@@H]1O[C@H]1O[C@H](CO)[C@@H](O)[C@H](OC(N)=O)[C@@H]1O)c1cnc[nH]1	none (no result: BLM inh, FEN1 inhibitor, GLS inhibitor, PGK inhibitor, RECQ1 helicase)
COC(=O)c1ccn(CC(=O)NC2CCCCC2)n1	APEX1 inh 29.9µM (no result: RECQ1 helicase)
CCCNC(=O)c1ccc2nc(-c3ccccc3)c(-c3ccccc3)nc2c1	none
C(=C\c1ccnc2ccccc12)/c1cccnc1	none (no result: APEX1 inh, BLM inh, GLS inhibitor, PGK inhibitor, RECQ1 helicase)
Cc1ccccc1-n1c(C)cc(/C=C2/C(=N)N3C(c4ccccc4)=CSC3=NC2=O)c1C	none
COc1cc(C2Nc3cccc4cccc(c34)N2)cc(OC)c1OC(C)=O	FEN1 inhibitor 32µM
C[N+]1(C)CCC(OC(=O)CC(O)(c2ccccc2)C2CCCC2)C1 (stereo unspecified)	none (no result: APEX1 inh, BLM inh, FEN1 inhibitor, PGK inhibitor, RECQ1 helicase)
S=c1[nH]nc(SCc2ccccc2)c2[nH]cnc12	GLS inhibitor 7.08µM (no result: APEX1 inh, BLM inh, RECQ1 helicase)
COc1ccc(C2=Nn3c(nnc3-c3ccccc3O)SC2)cc1OC	none (no result: FEN1 inhibitor, GLS inhibitor, PGK inhibitor)
CC(C)[C@H]1COCCS(=O)(=O)N1Cc1cccc([N+](=O)[O-])c1	none (no result: APEX1 inh, BLM inh, GLS inhibitor, PGK inhibitor, RECQ1 helicase)

High-throughput results: PubChem, National Center for Advancing Translational Sciences (NCATS)
